# Bioassay records as filed in PubChem BioAssay.
# BRCA1 expr up = BRCA1 expression activation; MCF7-BRCA1-FFLuc reporter, luminescence, 48 h; response scale: scaled: vehicle 0%, 10 µM genistein 100%; Potency, µM (top dose mostly 46.1 µM), for the others: top-dose activation, hits mostly activators; hit rate 1.1% among 380,000; AID 624202; also: potency is read from the fitted curve at half-maximal effect; nearly all actives have a fitted effect of over 80% in size
#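 Luminescence from a BRCA1-driven firefly luciferase in MCF7 cells was the read-out, taken 15 min after substrate addition following 48 h compound exposure at 37 °C. Data were normalized to a 10 microM genistein control and DMSO vehicle.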
# mIDH1 inhibitor = human IDH1 R132H inhibition | O75874 | IDH1-R132H enzyme, NADPH consumption, diaphorase/resazurin fluorescence | Potency, µM (titrated, usually from 76.6 µM), without a hit: at the highest dose activity change, negative = inhibition, usual class: inhibitors | hit rate 0.093% among 390,000; also: potency is read from the fitted curve at half-maximal effect; % is scaled to controls: 0 for no effect and ±100 for the full control effect; nearly all actives have a fitted effect of over 65% in size
#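 IDH1-R132H (0.5 ug/mL dispensed) in pH 7.5 Tris buffer was preincubated 30 min with compound, then given a substrate mix of 0.016 mM NADPH and 2 mM alpha-KG for 80 min at room temperature; remaining NADPH was read by diaphorase/resazurin fluorescence.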
# TrxR1 inh = rat TrxR1 inhibition | O89049 | recombinant rTrxR1, NADPH fluorescence consumption, selenite substrate | Potency, µM (titrated, usually from 114 µM), for inactives: top-dose activity change, negative = inhibition, usual class: inhibitors | hit rate 1% among 390,000; also: potency is read from the fitted curve at half-maximal effect; % is scaled to controls: 0 for no effect and ±100 for the full control effect; nearly all actives have a fitted effect of over 65% in size
# Target sequence (O89049 whole entry, looked up): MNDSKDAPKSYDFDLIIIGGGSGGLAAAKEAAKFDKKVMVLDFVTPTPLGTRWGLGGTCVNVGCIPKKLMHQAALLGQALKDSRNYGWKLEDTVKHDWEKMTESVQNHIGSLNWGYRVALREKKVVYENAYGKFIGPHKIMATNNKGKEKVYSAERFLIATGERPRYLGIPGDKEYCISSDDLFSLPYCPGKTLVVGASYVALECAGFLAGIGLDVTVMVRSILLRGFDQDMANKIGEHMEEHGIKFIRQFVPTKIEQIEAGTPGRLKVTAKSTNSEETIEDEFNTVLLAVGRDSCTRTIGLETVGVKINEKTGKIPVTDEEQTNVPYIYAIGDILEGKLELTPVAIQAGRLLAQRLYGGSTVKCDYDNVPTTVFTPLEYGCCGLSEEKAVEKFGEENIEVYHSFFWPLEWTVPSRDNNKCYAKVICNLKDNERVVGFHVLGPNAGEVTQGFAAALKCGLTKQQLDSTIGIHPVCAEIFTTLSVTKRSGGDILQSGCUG
#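 Rat TrxR1 (90 nM in the dispensed reagent) was pre-reduced with 400 uM NADPH for 5 min at room temperature, then incubated with compound for 15 min. After 400 uM selenite was added, NADPH fluorescence (Ex 340/Em 450 nm) was followed for 8 min.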
# IL-2 act = activates IL-2 in a cell-based reporter assay. hit rate 0.065% among 360,000. IL-2 activation reporter assay, cell-based qHTS; stimulated with anti-CD3/CD4/CD28 beads; in transgenic mouse T cells. activation, % (series mostly up to about 46 µM). AID 652025; in the data active = activation above about 50%; inconclusive = mostly about 30% to 49%; also: 0% is about no effect
#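 Unstimulated transgenic mouse T cells preincubated 60 min with compound, then stimulated with anti-CD3/anti-CD4-coated beads plus anti-CD28 for 18 h at 37 degrees C. IL-2 response read as EGFP and DsRed fluorescence by plate cytometry.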
# Giardia kill = kills Giardia lamblia; activity change, % at 7.66 µM, hits read low; AID 540267; Giardia lamblia trophozoite viability; hit rate 0.15% among 340,000; in the data active = activity change below about -80%; inconclusive = between about -30% and that limit;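 also: parasites exposed to compound for two days anaerobically before the ATP read; % is scaled to controls: 0 for no effect and ±100 for the full control effect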
#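 ATP-content bioluminescence gauges trophozoite survival. Cells (100/well) receive compound and incubate anaerobically for 48 hrs at 37 deg C; detection reagent follows for 15-30 min at room temperature.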
# TrxR1 substrate = substrates of rat thioredoxin reductase 1; O89049; purified TrxR1 substrate turnover, NADPH consumption readout; Potency, µM (doses to about 114 µM), inactives show at the top dose activity change, negative = substrate turnover; hit rate 0.01% among 390,000; AID 588456; also: potency is read from the fitted curve at half-maximal effect; % is scaled to controls: 0 for no effect and ±100 for the full control effect; nearly all actives have a fitted effect of over 50% in size
#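 Rat TrxR1, dispensed at 90 nM, was prereduced with 400 uM NADPH (final) for 5 min at ~22 deg C, then incubated with compound 15 min before 400 uM selenite. A first-read NADPH fluorescence drop versus no-compound background flagged substrates.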
# * marks the source's active call; other numbers are inactive results; ? = inconclusive; · = not tested or not shown; ! = not active in a repeat; [ ] = another dose, or the depositor's remark. Only some compounds are listed: those with a hit (about 2.2% of all), similar ones and a draw of the others. Unless noted, calls follow the shape of the dose curve; as a rule, active = well fitted curve in the direction sought with a large enough effect; inconclusive = small, poorly fitted or top-dose-only effect, or another doubt; inactive = no such curve, though single readings can be large; an effect the other way counts as inactive or inconclusive.
SMILES,BRCA1 expr up,mIDH1 inhibitor,TrxR1 inh,IL-2 act,Giardia kill,TrxR1 substrate
O=C(C[n+]1ccncc1)c1ccc2ccccc2c1,-3.4%,·,-8.7%,·,·,2.6%
O=C(C1COc2ccccc2O1)N1CCCC1 (stereo not given),7.2%,5.2%,11.9%,-2.6,6.5,0.2%
COc1ccccc1CNc1cc(C)nc2nc(-c3ccc(C)cc3)nn12,-33.6%,-2.8%,18.3%[57.1 µM],·,·,-2.2%[57.1 µM]
COc1cc(O)c(CC=C(C)C)c(O)c1C(=O)CCc1ccc(O)cc1,-35.0%,-3.6%,4.3%,0.0,-4.6,-7.9%
COc1ccc(C)cc1Nc1ncnc2c1c(-c1ccccc1)cn2-c1ccc(C)cc1,·,21.3%,40.6%[57.1 µM],·,·,20.9%[57.1 µM]
CC[C@]1(O)C[C@H]2CN(CCc3c([nH]c4ccccc34)[C@@](C(=O)OC)(c3cc4c(cc3OC)N(C=O)[C@H]3[C@@](O)(C(=O)OC)[C@H](OC(C)=O)[C@]5(CC)C=CCN6CC[C@]43[C@@H]65)C2)C1,-58.3%,·,?,·,·,0.7%
COCCNC(=O)C1(C(F)(F)F)C/C(=C\CCO)CCCO1 (stereo not given),·,·,7.4%[57.1 µM],·,-13.8,2.6%
Cc1ccc(-c2nc(Cn3c(SCc4ccc(F)cc4)nc4cccnc43)c(C)o2)cc1,·,9.7%,17.0%,·,·,9.5%
C/C=C1\COC(C(=O)NCc2cccc(OC)c2OC)(C(F)(F)F)C=C1C=C1CCCCC1 (stereo not given),9.5%,2.6%,5.01µM*,-0.9,-19.0,-3.3%
Cc1cccc(N2CCN(C(=O)c3cccc(-n4c(C)nc5cccnc54)c3)CC2C)c1 (stereo not given),·,-12.4%,-19.8%,·,·,-14.2%
COC(=O)c1ccc(C2C(C#N)=C(N)Oc3cc(O)ccc32)cc1 (stereo not given),0.1%,-4.2%,17.8µM*,5.7,-13.7,-3.2%
CCN(CC)C(=O)/C=C/c1ccccc1,55.2%,2.3%,-5.4%,0.4,8.5,-6.2%
CCOc1cccc(-c2cnc3cccnn23)c1,8.91µM*,·,·,-0.8,·,·
O=C(NCc1cccs1)c1cc(-c2ccc(O)cc2)on1,8.91µM*,-3.3%,15.1%,1.2,-12.7,4.4%
CCOc1ccc(S(=O)(=O)Nc2ccc(C(=O)N3CC(C)OC(C)C3)cc2)cc1 (stereo not given),-8.8%,6.4%,-8.3%,-1.3,1.3,-13.7%
O=C(CCl)Nc1cn(-c2ccccc2)nc1-c1ccccc1,-80.5%,-1.4%,12.6µM*,-1.2,-15.5,4.0%
O=C(CSc1nnc(-c2cnccn2)n1Cc1ccco1)c1ccccc1,-0.6%[1.84 µM],4.7%,56.2µM*,-0.5,-2.9,-1.4%
c1ccc(-c2csc(NNC3=NCCCCC3)n2)cc1,39.4%,-24.8%,13.3%[57.1 µM],-0.4,20.7,-9.9%[57.1 µM]
Nc1ccc2oc(-c3ccccc3Cl)cc(=O)c2c1O,7.08µM*,2.5%,4.8%,-0.2,4.0,4.6%
Cc1ccc(OCCn2nnc3ccccc32)cc1C,4.47µM*,-10.8%,27.6%,-2.6,-13.1,2.2%
CC(=O)N1CCC(N(Cc2ccc(C)o2)C(=O)Nc2ccccc2F)CC1,·,5.2%,4.0%,·,·,1.5%
O=C(CCc1nnc(-c2ccsc2)o1)N1CCc2c(Cl)cccc2C1,11.2µM*,-4.1%,21.1%,-2.2,-0.4,0.0%
CC(C)Oc1ccc(-c2nc3c(C#N)c[nH]n3c2NC2CCCCC2)cc1,·,-2.2%,6.0%,·,·,3.7%
Cc1cc(NC(=O)Nc2ccc3c(ccn3C)c2)sn1,10µM*,-7.7%,0.4%[57.1 µM],-0.1,-8.8,1.0%[57.1 µM]
COc1cccc(-c2nnc(NC(=O)c3ccco3)s2)c1,6.31µM*,-8.7%,-7.1%,0.6,-14.4,-4.7%
SMILES,BRCA1 expr up,mIDH1 inhibitor,TrxR1 inh,IL-2 act,Giardia kill,TrxR1 substrate
O=C(NCC1CCOCC1)c1ccc2nc(Cc3cccc(Cl)c3)oc2c1,10µM*,0.2%,13.1%,-0.7,0.9,3.6%
Cc1oc(=O)c(NC(=O)c2ccc(Cl)cc2)cc1C(=O)c1ccccc1,-19.0%,-3.7%,?,-1.2,-10.3,5.0%
Cc1oc(=O)c(NC(=O)c2ccccc2)cc1C(=O)c1ccccc1,46.6%,1.4%,39.8µM*,-2.3,-8.7,-7.5%
Cc1ccc(/C=C/C(=O)NCc2cccs2)cc1,?,6.4%,-0.6%,0.0,-1.0,-0.3%
COc1ccc(CC(=O)OCC(=O)c2c[nH]c3ccccc23)cc1,-18.5%,1.7%,19.2%,0.1,-2.3,-4.7%
CC(C)CNC(=O)C1Nc2ccccc2C2C=CCC12 (stereo not given),2.4%,-18.6%,10µM*,-0.3,0.9,9.2%[57.1 µM]
Fc1cccc(Cl)c1C1Nc2cccc3cccc(c23)N1,-42.2%,-2.7%,56.2µM*,0.0,-13.0,-3.9%
C/C(=C\C(=O)Nc1nccs1)c1ccccc1,8.91µM*,2.5%,27.1%,-0.1,-1.8,8.4%
C=CCn1c(SCC(=O)N2CCOCC2)nc2scc(-c3ccco3)c2c1=O,18.4%,-1.2%,44.7µM*,0.7,36.0,-10.8%
CCc1ccccc1N=Cc1c(C)c(C#N)c2[nH]c3ccccc3n2c1=O,7.4%,-2.0%,6.7%,123.4*,-10.8,-2.3%
CC(C)(C)n1ncc2c(=O)n(Cc3cccc(C#N)c3)cnc21,·,·,10.0%,·,·,-5.2%
COc1cc2c(C#N)c(N3CCCC3)nc(N)c2c(N)n1,-34.2%,-25.3%,-25.5%[57.1 µM],-0.4,13.5,15.8µM*!
CCOc1ccc(CCNC(=O)CSCc2nc(-c3cccc(C)c3)oc2C)cc1OCC,·,-0.5%,20.9%,·,·,0.8%
COc1ccc(-c2nnc(NC(=O)c3ccco3)s2)cc1,?,-5.6%,-14.9%[57.1 µM],0.2,-2.4,-3.0%[57.1 µM]
COc1cc2c(C(=O)N(C)c3cc(Cl)ccc3OC)cn(CC(C)C)c(=O)c2cc1OC,-29.2%,-3.4%,?,·,·,-23.4%
O=C(NCCc1ccccc1)c1ccc(CSc2nc3ccncc3n2Cc2ccc(F)cc2)cc1,·,15.1%,13.5%,·,·,2.0%
CCCN(CCC)CC(O)CN(c1ccccc1)S(=O)(=O)c1ccc(C)cc1 (stereo not given),4.8%,-5.9%,11.6%[57.1 µM],-1.8,0.1,3.4%[57.1 µM]
COc1ccc(Nc2nc(-c3cccs3)cs2)c(OC)c1,-2.5%[1.84 µM],8.8%,-21.8%,0.7,-8.4,-12.8%
O=C(Cc1ccc2c(c1)OCCO2)N/N=C/c1ccco1,18.2%,-2.2%,14.4%,0.0,-11.6,-0.1%
Cc1ccc(C(=O)NCc2ccco2)cc1S(=O)(=O)Nc1cccc(C)c1C,-16.9%,9.6%,79.4µM*,-2.6,9.1,-5.0%
Cc1ccccc1NC(=O)CSc1ccc(-c2cccs2)nn1,·,-6.2%,3.2%,·,·,-2.6%
Cc1ccc(S(=O)(=O)CC(=O)Nc2ncc([N+](=O)[O-])s2)cc1,10.2%,22.7%,-20.9%,-3.3,-83.9*,-6.9%
COc1cccc(C(=O)Nc2ccccc2)c1,?,9.7%,9.2%,2.2,-18.2,1.2%
CC(NC(=O)C12CC3CC(CC(C3)C1)C2)C(=O)NN=Cc1ccc([N+](=O)[O-])o1 (stereo not given),-83.9%,5.3%,-57.4%,-0.1,-93.0*,-9.4%
O=C1C=CC(=O)N1Cc1cccnc1,-21.3%,-3.3%,79.4µM*,-0.6,11.1,4.1%
